{"source": "the supplement of paper PMC11417369", "note": "± gives the standard deviation of the averaged measurements. Over roughly 25,000 sequences, “ln(normalized median fluorescence intensity)” has its median near 10; the highest 2% begin near 12. Shown is part of a subset that was picked to be rich in the highest values.", "data": [{"test_system": "PfAP2-G AP2 domain (GST-tagged)", "experiment": "gcPBM binding intensity (ln(normalized median fluorescence intensity)); higher = stronger DNA binding", "method_in_brief": "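In this array assay, P. falciparum DNA-binding domains with a GST tag, expressed in E. coli, were applied for 1 h to primer-extended double-stranded 36-bp intergenic genomic probes and negative controls on an Agilent 4 × 180k array. Bound protein was visualised with Alexa488 anti-GST antibody at 488 nm. Binding intensity is the highest Masliner-normalised natural-log median intensity across replicate spots of either probe orientation.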", "values": [{"sequence": "ATAAATATCATATATATACACACGTAATACATAATA [CACACA_site4001]", "gcPBM binding intensity (ln)": "9.935 ± 0.092"}, {"sequence": "ATGGACAAGTTAAACGCACACAAATATATACACCCA [CACACA_site8478]", "gcPBM binding intensity (ln)": "10.6 ± 0.39"}, {"sequence": "AAACATGATTATTATAGTACAATTATAATTATTATA [XGTACX_site2590]", "gcPBM binding intensity (ln)": "10.8 ± 0.59"}, {"sequence": "ATGTCTATATATTAAGGTACACATATATGCTATTCA [XGTACX_site6008]", "gcPBM binding intensity (ln)": "11.1 ± 0.57"}, {"sequence": "TTACAATAAATTATAGTGCAATATTTTATTTAATAT", "gcPBM binding intensity (ln)": "9.9 ± 0.26"}, {"sequence": "CAAATAAAAATAAGGAGTACAATTAAAAAAGGAAGG [XGTACX_site4366]", "gcPBM binding intensity (ln)": "11.6 ± 0.91"}, {"sequence": "ATAAGCTCATGCAGGTGTACACAAAAAGAAAAAAAA [XGTACX_site2433]", "gcPBM binding intensity (ln)": "11.6 ± 0.81"}, {"sequence": "ATGAATATATATATTTGTACATATGTATATATATAT [XGTACX_site7527]", "gcPBM binding intensity (ln)": "10.9 ± 0.54"}, {"sequence": "GGAAAATGAAAACAAGGTACACATAAGAACAAACAA [XGTACX_site1221]", "gcPBM binding intensity (ln)": "11.4 ± 0.87"}, {"sequence": "ATATAATAGAAGTGTACACACATATTTATGTCTGTA [CACACA_site3121]", "gcPBM binding intensity (ln)": "11.5 ± 0.74"}, {"sequence": "TATACACATATATAAACACACAAAAAAAAAAAAAAA [CACACA_site7041]", "gcPBM binding intensity (ln)": "9.78 ± 0.53"}, {"sequence": "TACACATGTTTAAAATGTACGTTTTATAACACACAC [XGTACX_site8229]", "gcPBM binding intensity (ln)": "11.3 ± 0.82"}, {"sequence": "ATTATGTTAAAAAGGCGTACATGTTATAAGGTCCTA [XGTACX_site344]", "gcPBM binding intensity (ln)": "11.7 ± 1.2"}, {"sequence": "ATAGTCTTAATGACTACACACCTAACTATGCATGCA [CACACA_site5084]", "gcPBM binding intensity (ln)": 9.88}, {"sequence": "ACATTAAAAAAAAAATGTACATAAATATTTTTCCTT [XGTACX_site4361]", "gcPBM binding intensity (ln)": "11.1 ± 0.59"}, {"sequence": "TTTGAGATGTGGTGTACACAAAATTAGGTACACATC [CACACA_site5773]", "gcPBM binding intensity (ln)": "12 ± 0.85"}, {"sequence": "TATATATATATATGTTGTACTTTTAATTTAAATGTA [XGTACX_site4239]", "gcPBM binding intensity (ln)": "11.6 ± 0.94"}, {"sequence": "AAAAAAATAAAATATATATATATATATATATATATA [GTGCAC_negctrl_site706]", "gcPBM binding intensity (ln)": "9.96 ± 0.89"}, {"sequence": "ATATTATAAATATAATGTACGTTTTAATTTCATGTT [XGTACX_site3557]", "gcPBM binding intensity (ln)": "11.2 ± 0.79"}, {"sequence": "AGCGTATTATACTGACGTACATTTTATGTAACTCCA [XGTACX_site2715]", "gcPBM binding intensity (ln)": "11.4 ± 1.1"}, {"sequence": "ATTTTTTTTTTTTTTTTTTATATGCTCTCCATGAGA [CACACA_negctrl_site1225]", "gcPBM binding intensity (ln)": "9.7 ± 0.2"}, {"sequence": "TGTTATATTTGTGCGTGTACACATTTGAAAAAATAT [XGTACX_site3796]", "gcPBM binding intensity (ln)": "11.8 ± 1.1"}, {"sequence": "TTTTCAAAATGTTGTACACACAAAAAAAAAAAAAAA [CACACA_site1550]", "gcPBM binding intensity (ln)": "11.5 ± 1"}, {"sequence": "ACAGTATCTGGTAGCTGTACGAGTCGTAGAGAGTAG [XGTACX_site2041]", "gcPBM binding intensity (ln)": "11.2 ± 0.71"}, {"sequence": "AAAAAAAAAAAAAAAGGTACACAAATACGTCCTGCA [XGTACX_site3354]", "gcPBM binding intensity (ln)": "11.5 ± 0.74"}, {"sequence": "ATTTATATTTATAAATGTACACATATATATTTCATT [XGTACX_site2723]", "gcPBM binding intensity (ln)": "11.2 ± 0.63"}, {"sequence": "CATAAATACTATATATGTACGTAATTTTTAAAACAT [XGTACX_site7710]", "gcPBM binding intensity (ln)": "11.6 ± 0.83"}, {"sequence": "CTATTTTGGATGTGTACACATATATATATTTATATT [CACACA_site5706]", "gcPBM binding intensity (ln)": "11.7 ± 0.85"}, {"sequence": "GTGTGTGTATATATTTGTACATATATTTAAACATAT [XGTACX_site1074]", "gcPBM binding intensity (ln)": "11.4 ± 0.71"}, {"sequence": "CTTTAACCATATATGTGTACGTATTTTATTCATATT [XGTACX_site6212]", "gcPBM binding intensity (ln)": "11.8 ± 1.1"}, {"sequence": "TATGATATAATTATGTGTACACAATTTTTTTTTTTT [XGTACX_site1084]", "gcPBM binding intensity (ln)": "11.6 ± 0.8"}, {"sequence": "GTATATATATTTGTACGTACATATTGTTGTAAACAC [XGTACX_site8833]", "gcPBM binding intensity (ln)": "11.7 ± 0.71"}, {"sequence": "TTGTAGATATTTATATGTACGAATTTATAAATATAG [XGTACX_site3611]", "gcPBM binding intensity (ln)": "11.1 ± 0.76"}, {"sequence": "AAATTGTAGCACCAAGCATGCTAAAAGGACATATGA [TGCATGCA_site717]", "gcPBM binding intensity (ln)": "10.8 ± 0.34"}, {"sequence": "TGCCTATTTTGGATGTGTACACATATATATATTTAT [XGTACX_site6741]", "gcPBM binding intensity (ln)": "11.7 ± 0.88"}, {"sequence": "AATTTTTCATCAAGTTGTACAATTATTTGTTTGTTT [XGTACX_site3113]", "gcPBM binding intensity (ln)": "11.3 ± 0.73"}, {"sequence": "TCCTTACCTATTAAAGCATGCTCGAATATATATTTT [TGCATGCA_site53]", "gcPBM binding intensity (ln)": "9.81 ± 0.18"}, {"sequence": "TAATTTTCATATTTCTGTACATATATTATAAATATA [XGTACX_site3480]", "gcPBM binding intensity (ln)": "11 ± 0.69"}, {"sequence": "TATATATATTTATGTACACACATATATACCTTTCAT [CACACA_site5479]", "gcPBM binding intensity (ln)": "11.4 ± 0.86"}, {"sequence": "AACACATAAAAAAGGTGTACCATAAAATATACATAC [XGTACX_site4478]", "gcPBM binding intensity (ln)": "11.4 ± 0.76"}, {"sequence": "TCTTTTGCCCAAAAAGGTACACACCACAATTTAAAT [XGTACX_site1482]", "gcPBM binding intensity (ln)": "11.4 ± 0.88"}, {"sequence": "GAATATATATTCATATGTACACAATTTATGTATTAT [XGTACX_site4719]", "gcPBM binding intensity (ln)": "11.4 ± 0.79"}, {"sequence": "TATATATAAAGGTGTACACATATATATATATCTGTA [CACACA_site5311]", "gcPBM binding intensity (ln)": "11.7 ± 0.98"}, {"sequence": "TTAAGAAAAAAAAAAAGTACACACATATAATATATA [XGTACX_site6268]", "gcPBM binding intensity (ln)": "11.6 ± 1"}, {"sequence": "GGATAAAATGCTACGAGTACATAAGCATTTTTCCCT [XGTACX_site7796]", "gcPBM binding intensity (ln)": "11.7 ± 1.2"}, {"sequence": "TTTTCAATATATATTTGTACTTTATTTTATGATATT [GTGCAC_negctrl_site732]", "gcPBM binding intensity (ln)": "11.2 ± 0.75"}, {"sequence": "AGAAATATATATATATATATATATATATATATATAT [TGCATGCA_negctrl_site375]", "gcPBM binding intensity (ln)": "10 ± 0.88"}, {"sequence": "ATAAACATCGGTAGTACACACATTCATGTACTTGAT [CACACA_site3037]", "gcPBM binding intensity (ln)": "11.8 ± 1"}, {"sequence": "TTATATTTTTACAAGAGTACATATATATATATATAT [XGTACX_site5383]", "gcPBM binding intensity (ln)": "11.4 ± 1.1"}, {"sequence": "ATGTTATATATGTATTGTACGTATTTTGTATATTAT [XGTACX_site6607]", "gcPBM binding intensity (ln)": "11.6 ± 1.1"}, {"sequence": "CCCTTTTCTAAATATTGTACGTATAAATTATATTAC [XGTACX_site7676]", "gcPBM binding intensity (ln)": "11.7 ± 0.88"}, {"sequence": "AGATAAAATAAATACACACACATAAATACGTACAAA [CACACA_site4739]", "gcPBM binding intensity (ln)": "11.7 ± 0.74"}, {"sequence": "TTTTTTTTTTTTTTTTTTTTTTTGCTCAGTGTGGTA [CACACA_negctrl_site29]", "gcPBM binding intensity (ln)": "9.95 ± 0.56"}, {"sequence": "ATTTTATATATGTGTTGTACGGTGAACATTTTGATA [XGTACX_site6538]", "gcPBM binding intensity (ln)": "10.8 ± 0.58"}, {"sequence": "ATTTCTAAATGTTGGTGTACGTTTTTTTATAACCTT [XGTACX_site1752]", "gcPBM binding intensity (ln)": "11.6 ± 1.1"}, {"sequence": "ATATTTTCTAATCAATGTACTTATTCTACACATTAA [XGTACX_site5774]", "gcPBM binding intensity (ln)": "11.3 ± 0.92"}, {"sequence": "CTTTATATATAGTGTACACATTAAACAAATCTCAAT [CACACA_site5845]", "gcPBM binding intensity (ln)": "11.6 ± 1"}]}]}
